# This is a sample that favours compounds with a hit; in the whole collection about 0.96% have one here.
# Resorufin fluor = compound fluoresces in the resorufin spectral region; hit rate 0.04% among 59,000; max dye-equivalent concentration, M; AID 588; Compound fluorescence, resorufin region 547/598 nm, buffer; stronger effect = higher value
#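 Compounds in 100 mM Tris buffer, pH 8.0, incubated 15 min at room temperature, then read with 547 nm excitation and 598 nm emission filters. Fluorescence was converted to dye-equivalent concentration using an on-plate six-point resorufin standard curve.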
# Texas Red fluor = compounds fluorescent in Texas Red spectral region; Compound fluorescence, Texas Red channel, 547/618 nm; stronger effect = higher value; max dye-equivalent concentration, M; hit rate 0.06% among 59,000; AID 587; in the data active = max dye-equivalent concentration above about 10 nM; inconclusive = between about 1.1 nM and that limit
#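 Spectral interference profiling: each compound concentration's relative fluorescence, read with a 547 nm excitation and 618 nm emission filter pair, was normalized to a per-plate Texas Red standard curve.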
# Fluorescein fluor = fluorescein region autofluorescence; Compound autofluorescence, 480/540 nm, fluorescein-equivalent; stronger effect = higher value; max fluorescein-equivalent concentration, M; hit rate 0.91% among 59,000; in the data active = max fluorescein-equivalent concentration above about 10 nM; inconclusive = between about 1.1 nM and that limit
#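 Compounds (23 nL) in 100 mM Tris pH 8.0, 15 min at room temperature, then fluorescence read at 480 nm excitation/540 nm emission. Signal converted to fluorescein-equivalent concentration from an on-plate fluorescein standard curve.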
# A488 autofl = compound fluoresces in the A488 spectral region; AID 591; hit rate 0.1% among 59,000; compound autofluorescence, A488 spectral region, dye equivalency; Compound Type: qHTS ECL - MLSMR; max dye equivalency, M
#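 Read-out: relative fluorescence at 480/540 nm, expressed as Alexa 488 dye-equivalent concentration from a six-point A488 standard included per plate. Conditions: 100 mM Tris, pH 8.0; 15 min incubation, room temperature.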
# A647 autofl = A647 region autofluorescence; max dye-equivalent concentration, M; Compound fluorescence, A647 channel (570/671 nm), Tris buffer; 59,000 tested, under 10 active; AID 592;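 also: values scaled relative to a standard on each plate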
#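 Fluorescence read (570 nm ex, 671 nm em) after 15 min RT incubation of compounds in 100 mM Tris buffer, pH 8.0; values expressed as dye-equivalent concentration against a six-point A647 standard series on each plate.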
# Rhodamine fluor = compound fluoresces in the rhodamine spectral region; Rhodamine-region fluorescence, 547/598 nm, Tris buffer; stronger effect = higher value; hit rate 0.05% among 59,000; max dye-equivalent concentration, M; in the data active = max dye-equivalent concentration above about 11 nM; inconclusive = between about 1.1 nM and that limit
#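 Intensities are converted to rhodamine-equivalent concentration using a six-point rhodamine standard on each plate. Compounds sit 15 min at room temperature in 100 mM Tris buffer, pH 8.0; read uses the 547/598 nm excitation/emission pair.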
# * = called active by the depositor; i = inactive; ? = inconclusive; ! = a repeat was not active. Unless noted, no rule for the calls is given here.
SMILES,Resorufin fluor,Texas Red fluor,Fluorescein fluor,A488 autofl,A647 autofl,Rhodamine fluor
CN1CCc2c(sc3c2C(=O)NC(c2ccccn2)N3)C1 (stereo not given),?,1.2e-08M*,5.6e-08M*,?,4.8e-08,?
CC[C@H](C)C(=O)O[C@@H]1CCC=C2C=C[C@H](C)[C@@H](CC[C@H]3C[C@@H](O)CC(=O)O3)[C@H]21,i,i,i,i,1e-09,i
CN(C)c1ccc(N/C=C/C(=O)c2ccccc2)cc1,i,i,1.4e-08M*,i,1.2e-08,i
O=c1c(-c2cccs2)nc2cnc(Nc3ccccc3)nc2n1C[C@H]1CCCO1,i,i,4.2e-08M*,?,3.5e-08,i
C[C@H](C(=O)c1ccccc1)[C@@H](c1ccccc1)N1CCOCC1,i,i,?,i,1.4e-08,i
O=C1NC(c2ccccn2)Nc2sc3c(c21)CCC3 (stereo not given),i,?,i,i,9.1e-09,i
COc1cccc2c1C(=O)c1c(O)c3c(c(O)c1C2=O)C[C@@](O)(C(=O)CO)C[C@@H]3O[C@H]1C[C@H](N)[C@H](O)[C@H](C)O1,7.6e-08M*,8.3e-08M*,2.9e-07M*,1.3e-08M*,4.6e-09,8.7e-08M*
Cc1ccccc1CNc1ncnc2c1ncn2[C@@H]1O[C@@H](CO)[C@H](O)[C@@H]1O,i,?,2e-08M*,i,1.2e-09,i
CCN1CC=C2C(C1)C(c1ccc(Cl)s1)C(C#N)=C(N)C2(C#N)C#N (stereo not given),i,i,8.6e-08M*,?,1e-09,i
CCOC(=O)C1=C(C)NC(C)=C(C(=O)OC)[C@H]1c1cccc(Cl)c1Cl,i,i,?,i,1e-08,i
O=[n+]1c2c(n([O-])c3cc(F)c(N4CCCC4)cc31)CCC2,?,?,1.7e-07M*,?,1.2e-08,?
Cc1nnc2sc(-c3ccc(NC(=O)c4ccc(-c5ccc(Cl)cc5Cl)o4)cc3)nn12,?,?,1.2e-08M*,i,2.8e-08,?
CCN1C(=O)C2(C(C#N)=C(N)Oc3cc(C)oc(=O)c32)c2ccccc21 (stereo not given),i,?,i,i,4.3e-09,i
O=C(O)C1Sc2[nH]c(=O)sc2C2c3cc(Cl)ccc3OC(=O)C12 (stereo not given),i,i,i,i,1.7e-08,i
COc1ccc(-c2ccc(-c3noc(-c4ccccc4OC)n3)c(OC)n2)cc1,i,i,2.8e-08M*,?,1e-09,i
Cc1cc(C(F)(F)F)c2c(N)c(C(=O)Nc3cc(C)on3)sc2n1,i,i,1.2e-08M*,i,1e-08,i
COc1ncc2nc(-c3cccs3)c(=O)n(CCC#N)c2n1,i,i,?,i,1.4e-08,i
Cc1cc(-c2nnc(-c3cc4ccccc4oc3=O)o2)c(C)n1-c1ccccc1,i,i,i,i,1e-09,i
Cc1ccc(C2NC(=O)c3c(sc4c3CCN(C)C4)N2)s1 (stereo not given),i,i,1.6e-08M*,i,4.5e-08,i
CCOC(=O)CN=C1CC(C)(C)CC2=C1Sc1ncnc(N(C)C)c1N2,?,i,3.4e-08M*,?,1e-09,?
CCOC(=O)c1ccc(N2C(=O)C3C(C2=O)C(C(=O)c2ccc(Cl)cc2)N2CCCC32)cc1 (stereo not given),i,i,5.6e-08M*,?,5.7e-09,i
CC1=C(\C=C/C(C)=C/C=C\C(C)=C\C(=O)Nc2ccc(O)cc2)C(C)(C)CCC1,i,i,?,i,8.9e-09,i
CCCC(=O)Nc1ccc(NC(=O)Cc2ccccc2)cn1,i,i,?,i,3.3e-09,i
Cc1ccc2nc3sc(C(=O)N4CCOCC4)c(N)c3cc2c1,i,i,8.1e-08M*,?,1.1e-09,i
O=c1cc(-c2ccc(O)c(O)c2)oc2cc(O[C@@H]3O[C@@H](CO)[C@@H](O)[C@@H](O)[C@H]3O)cc(O)c12,i,i,?,i,1e-09,i
SMILES,Resorufin fluor,Texas Red fluor,Fluorescein fluor,A488 autofl,A647 autofl,Rhodamine fluor
Nc1nc(Cl)nc2c1ncn2[C@@H]1O[C@@H](COP(=O)(O)OP(=O)(O)OP(=O)(O)O)[C@@H](O)[C@H]1O,i,i,i,i,2.7e-09,i
Cc1c(CCC#N)c(N2CCN(C3CCCCC3)CC2)n2c(nc3ccccc32)c1C#N,i,i,1.1e-08M*,i,2e-09,i
Cc1ccc(C(C)C)c(OCC(O)CN2CCOCC2)c1 (stereo not given),i,i,?,i,2.4e-09,i
NC(=O)N1c2ccccc2CC(=O)c2ccccc21,i,i,3.3e-08M*,?,1e-09,i
CCSC1=NC(=O)/C(=C2/C=Cc3ccccc3N2CC)S1,i,i,?,i,7.5e-09,i
N#C[C@@H]1[C@@H]2C(=O)N(c3ccc4c(c3)OCCO4)C(=O)[C@@H]2C2c3ccccc3C=CN21 (stereo not given in full),?,?,1.3e-08M*,i,3.9e-08,?
O=C(O)c1cc(O)c2c(c1)C(=O)c1cccc(O)c1C2=O,i,i,8.6e-08M*,?,2.3e-08,i
COc1ccc(NC(=O)N2CCC3(CC2)CCN(C(=O)c2ccncc2)CC3)cc1,i,i,i,i,1e-09,i
C[C@H]1[C@H](C)CC[C@]2(C(=O)O)CC[C@]3(C)C(=CC[C@@H]4[C@]5(C)C[C@H](O)[C@@H](O)[C@@](C)(CO)[C@@H]5[C@H](O)C[C@@]43C)[C@H]12,i,i,?,i,3.1e-08,i
CC1=CC(=O)c2ccccc2C1=O,i,i,?,i,3.8e-08,i
CCCCCCc1cc2cc(-c3nnc(-c4ccccc4O)o3)c(=O)oc2cc1O,i,i,2.6e-08M*,i,4.3e-08,i
CS(=O)(=O)Nc1cccc(-c2nc(NCc3ccccc3)c3ccccc3n2)c1,i,i,?,i,4.4e-08,i
COc1ccc(O)c(C(=O)c2cc(C#N)c(=O)n(-c3c(C)n(C)n(-c4ccccc4)c3=O)c2)c1,i,i,1.2e-07M*,?,1e-09,i
COCCn1c(=O)c(-c2cccc(C#N)c2)nc2cnc(Nc3ccccc3)nc21,i,i,?,i,1.9e-08,i
O=C1C2CC=C(Cl)CC2C(=O)N1CCc1ccccc1 (stereo not given),i,i,2e-08M*,i,1e-09,i
Cc1cc2c(c(=O)o1)C1(C(=O)N(CC(=O)O)c3ccccc31)C(C#N)=C(N)O2 (stereo not given),i,i,1.3e-08M*,i,1.2e-08,i
c1cnc(N2CCN(c3nc4ccccc4n4cnnc34)CC2)nc1,i,i,i,i,6.2e-09,i
COc1ccc(CSc2nnc(C)n2N)cc1,i,i,2.3e-08M*,i,2.5e-08,i
Cc1ccc([C@@H]2C3COCC=C3C(C#N)=C(N)C2(C#N)C#N)o1 (stereo not given in full),i,i,1.2e-08M*,i,1.9e-08,i

# Bioassay records deposited in PubChem BioAssay by National Center for Advancing Translational Sciences (NCATS).
